Twelve compounds from PubChem BioAssay (NCATS) can be followed below.

SMILES strings stand for the structures. Results filed as inconclusive are left out. Activity calls are given as the source filed them. Unless noted, the rule behind the calls is not given here.

Assay [1] is described as follows: qHTS profiling of the MIPE4 collection as inhibitors of Plasmodium falciparum (3D7) proliferation (AID 743344).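 Note: scaled between DMSO vehicle wells and 0.29 µM artemisinin as full inhibition.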 The note with it: P. falciparum 3D7 in erythrocytes, SYBR Green DNA fluorescence, 72 h; at 28.5 µM unless noted. An outline of the steps: (§1)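 Parasite DNA was quantified by SYBR Green I fluorescence (ex 485, em 535 nm) after overnight lysis in saponin/Triton buffer at room temperature. Cultures at 0.3% parasitemia and 2.5% hematocrit were first exposed to compound for 72 h at 37 C; signals were normalised to artemisinin (0.29 uM) and vehicle wells.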
For orientation: qHTS replaces the single test concentration by a dilution series.

Assay [2] in a line: qHTS profiling of the MIPE4 collection as inhibitors of Plasmodium falciparum (DD2) proliferation (AID 743345). The note with it: P. falciparum Dd2 in erythrocytes, SYBR Green DNA, 72 h; at 28.5 µM unless noted. An outline of the steps:
as §1

Assay [3] in a line: qHTS profiling of the MIPE4 collection as inhibitors of Plasmodium falciparum (DD2) proliferation (Rep 2) (AID 743346). The note with it: P. falciparum Dd2 in erythrocytes, SYBR Green DNA, 72 h; at 28.5 µM unless noted. An outline of the steps:
as §1

The nature of assay [4]: qHTS profiling of the MIPE4 collection as inhibitors of Plasmodium falciparum (HB3) proliferation (AID 743347).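 Note: plate controls were DMSO vehicle wells for no effect and artemisinin wells for full effect.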 The note with it: P. falciparum HB3 in erythrocytes, SYBR Green DNA, 72 h; at 28.5 µM unless noted. An outline of the steps: as §1
The nature of assay [5]: qHTS assay for measurement of the activity of small molecule inhibitors on Zika virus induced Caspase-3 activity in human iPSC derived neural progenitor cells (hNPCs) (AID 1224857; active = well fitted curve in the direction sought with a large enough effect; an effect the other way counts as inactive or inconclusive; note: % of control where 0% means no effect; nearly all actives have a fitted effect of over 65% in size). An outline of the steps:
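Pretreat hNPCs with compound 1 h; infect ZIKV 2 FFU/cell; 6 h 37 C, 5% CO2; Caspase-Glo 3/7, 30 min RT; luminescence; normalize to no-virus and virus-only wells.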

The nature of assay [6]: qHTS assay for measurement of the activity of small molecule inhibitors on Zika virus induced Caspase-3 activity in human astrocytoma cells (AID 1224859; active = well fitted curve in the direction sought with a large enough effect; an effect the other way counts as inactive or inconclusive;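 note: plate controls were ZIKV-infected untreated cells for no effect and uninfected cells for full effect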). An outline of the steps:
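Human SNB-19 astrocytoma cells in RPMI 1640 with 10% FBS receive compound one hour ahead of Zika virus at 2 FFU/cell. After 6 h infection, caspase-3/7 activity is detected by Caspase-Glo luminescence.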

A short description of assay [7]: High-throughput drug toxicity screening in the BPDCN cell line Cal-1 (AID 1224825). The note with it: Cal-1 BPDCN cell viability, qHTS; at 45.8 µM (top of the series) unless noted. An outline of the steps:
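CellTiter-Glo luminescence after 48 h compound exposure; percent activity scaled with DMSO as 100% and bortezomib (9.2 uM final) as 0%. Cal-1 cells seeded at 500/well in RPMI, 10% FBS, no phenol red.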

A short description of assay [8]: qHTS profiling for inhibitors of Plasmodium falciparum (3D7) proliferation (AID 743322).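 Note: infected erythrocytes exposed to compound for 72 h before lysis; 100% = DMSO vehicle wells and 0% = 0.29 µM artemisinin.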 To be noted: P. falciparum 3D7 proliferation; at 28.7 µM (top of the series). An outline of the steps: as §1
Assay [9] is described as follows: qHTS profiling for inhibitors of Plasmodium falciparum (DD2) proliferation (AID 743323). The note with it: lower = more inhibition; at 28.7 µM (top of the series). An outline of the steps: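 Parasite DNA quantified by SYBR Green fluorescence (ex 485, em 535 nm) after saponin/Triton lysis and overnight dark incubation. Cultures: 0.3% parasitemia, 2.5% hematocrit, 72 h, 37 C; data scaled between DMSO and 0.29 uM artemisinin.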

Assay [10] is described as follows: qHTS profiling for inhibitors of Plasmodium falciparum (HB3) proliferation (AID 743324; active = well fitted curve in the direction sought with a large enough effect; an effect the other way counts as inactive or inconclusive;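 note: 100% = DMSO vehicle wells and 0% = artemisinin-treated control wells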). To be noted: Plasmodium falciparum HB3 blood-stage proliferation; at 28.7 µM (top of the series). An outline of the steps:
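SYBR Green fluorescence (485 ex/535 em) of lysed cultures, incubated overnight at room temperature in the dark, quantifies parasite DNA. Infected erythrocytes at 0.3% parasitemia and 2.5% hematocrit were exposed 72 h; values normalized to DMSO and 0.29 uM artemisinin controls.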

The nature of assay [11]: qHTS Assay for Identifying Gametocytocidal Compounds (AID 743244; active = well fitted curve in the direction sought with a large enough effect; an effect the other way counts as inactive or inconclusive; note: potency is the fitted concentration of half-maximal effect;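 for max response: % is set by controls: 0 for no effect and ±100 for the full control effect; actives lower the fluorescent signal which means gametocytes are killed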). To be noted: P. falciparum 3D7 stage III-V gametocytes, alamarBlue, 72 h; max response: stronger effect = lower value. An outline of the steps: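 Compounds are pinned into medium, gametocytes (stage III–V, 3D7, 20,000 cells/well) added, and plates held 72 h at 37 °C in 5% CO2. AlamarBlue follows for 24 h before fluorescence reading.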

In assay [1], `COC(=O)C1=C(C)NC(C)=C(C(=O)OCCN2CCN(C(c3ccccc3)c3ccccc3)CC2)C1c1cccc([N+](=O)[O-])c1` (stereo not given) gave a parasite growth, % of DMSO control of 19.8%. For the same compound, the parasite growth remaining, % of DMSO control (lower = more inhibition) in assay [2] amounted to 45.6%. For the same compound, the parasite growth, % of control (lower = inhibition) in [3] is 43.1%. Also, the growth, % of control in assay [4] came to 18.9%. Further, the Potency result in assay [5] and in assay [6] was “inactive” each time.

For `COc1cc2c(cc1-c1c(C)noc1C)ncc1[nH]c(=O)n([C@H](C)c3ccccn3)c12`, the parasite growth, % of DMSO control in [1] was found to be 67.1%. In assay [2], the parasite growth remaining, % of DMSO control (lower = more inhibition) is 97.3%. Further, in [3], the parasite growth, % of control (lower = inhibition) was found to be 86.2%. The compound further had a growth, % of control in assay [4] of 74.1%. The viability (% of control) in assay [7] was 7.22%. Further, the Potency result in assay [5] and in assay [6] was “inactive” each time.

For `CCC[C@H](NC(=O)C(C#N)=Cc1cccc(Br)n1)c1ccccc1`, the remaining parasite growth % (stronger effect = lower value) in assay [8] was determined as 26.8%. Moreover, the activity, percent of control in assay [9] came to 23.2%. In assay [10], the remaining proliferation (% of control), lower = more inhibition was 14.8%. The parasite growth, % of DMSO control in [1] came to 11.6%. This compound also came in with a parasite growth remaining, % of DMSO control (lower = more inhibition) in assay [2] of 6.9%. For the same compound, the parasite growth, % of control (lower = inhibition) in assay [3] was found to be 17.5%. Also, the growth, % of control in assay [4] is 4.55%. In addition, the viability (% of control) in assay [7] was 4.33%. The Potency entry in assay [5] and in [6] was “inactive” throughout.

On to `CN1CCC(CNc2ccc3ncc(-c4cccc(OC(F)(F)F)c4)n3n2)CC1`, for which, in [11], the Potency is 9.35 µM (active). In [8], the remaining parasite growth % (stronger effect = lower value) is -1.19%. The same compound showed a parasite growth, % of DMSO control in assay [1] of 5.42%. In assay [2], this compound registered a parasite growth remaining, % of DMSO control (lower = more inhibition) of 6.44%. The parasite growth, % of control (lower = inhibition) in [3] was found to be 10.4%. For the same compound, in assay [4], the growth, % of control was found to be 8.22%. The viability (% of control) in [7] came out at 7.35%. Moreover, in [5], the Potency entry was “inactive”.

`CCc1cc2c(cc1N1CCC(N3CCOCC3)CC1)C(C)(C)c1[nH]c3cc(C#N)ccc3c1C2=O`: in assay [1], the parasite growth, % of DMSO control was 12.5%. This compound yielded a parasite growth remaining, % of DMSO control (lower = more inhibition) in [2] of 8.84%. In assay [4], the growth, % of control amounted to 12.5%. Also, in [7], the viability (% of control) stood at 76.4%. Besides, the Potency result in assay [5] and in assay [6] was “inactive” each time.

In assay [1], `COc1ccc2c(OCc3nnc4ccc(-c5ccccc5)nn34)ccnc2c1` gave a parasite growth, % of DMSO control of 53.1%. For the same compound, the parasite growth remaining, % of DMSO control (lower = more inhibition) in assay [2] was determined as 97.5%. The parasite growth, % of control (lower = inhibition) in assay [3] was found to be 67%. In addition, the viability (% of control) in assay [7] was 105%. For the same compound, the Potency entry in assay [5] and in assay [6] was “inactive” in each case.

As for `Cc1[nH]nc2ccc(-c3cncc(OC[C@@H](N)Cc4ccccc4)c3)cc12`, in assay [8], the remaining parasite growth % (stronger effect = lower value) was 30.1%. The same compound showed an activity, percent of control in [9] of 14.2%. In addition, the remaining proliferation (% of control), lower = more inhibition in assay [10] was found to be 17.9%. In addition, in assay [1], the parasite growth, % of DMSO control turned out to be 19.3%. Besides, in [2], the parasite growth remaining, % of DMSO control (lower = more inhibition) was 38%. This compound had a parasite growth, % of control (lower = inhibition) in assay [3] of 20.4%. The growth, % of control in [4] turned out to be 8.27%. Also, the viability (% of control) in assay [7] turned out to be 3.31%. In assay [5], the Potency entry is “inactive”.

Regarding `Nc1ccccc1NC(=O)c1ccc(CNc2nccc(-c3cccnc3)n2)cc1`, the Potency in assay [11] is 11.8 µM (active). Besides, in [8], the remaining parasite growth % (stronger effect = lower value) is -1.31%. Moreover, the parasite growth, % of DMSO control in assay [1] is 5.35%. Also, in assay [2], the parasite growth remaining, % of DMSO control (lower = more inhibition) is 7.08%. The compound further returned a parasite growth, % of control (lower = inhibition) in assay [3] of 7.5%. The same compound returned a growth, % of control in assay [4] of 2.52%. In addition, the viability (% of control) in assay [7] was 5.36%. For the same compound, the Potency result in assay [5] and in [6] was “inactive” in each case.

Turning to `Nc1ccccc1NC(=O)c1ccc(CNC(=O)OCc2cccnc2)cc1`, the max response in [11] was -2.71% (inactive). In addition, the remaining parasite growth % (stronger effect = lower value) in assay [8] came out at 99.2%. In [1], this compound gave a parasite growth, % of DMSO control of 25.3%. For the same compound, the parasite growth remaining, % of DMSO control (lower = more inhibition) in [2] was 31.3%. Further, the parasite growth, % of control (lower = inhibition) in assay [3] is 25.4%. For the same compound, the viability (% of control) in assay [7] came out at 5.69%. Further, the Potency entry in [5] and in [6] was “inactive” each time.

Compound `CNC(=O)c1nn(C)c2c1C(C)(C)Cc1cnc(Nc3ccc(N4CCN(C)CC4)cc3)nc1-2` displayed a parasite growth, % of DMSO control in assay [1] of 6.38%. Moreover, in assay [2], the parasite growth remaining, % of DMSO control (lower = more inhibition) was determined as 11.1%. This compound also returned a parasite growth, % of control (lower = inhibition) in assay [3] of 6.77%. In [4], this compound returned a growth, % of control of 3.32%. Besides, in [7], the viability (% of control) amounted to 3.8%. Besides, the Potency entry in [5] was “inactive”.

Turning to `Cc1c(NC(=O)OC[C@@H]2COCCN2)cn2ncnc(Nc3ccc4c(cnn4Cc4cccc(F)c4)c3)c12`, the parasite growth, % of DMSO control in assay [1] was 5.88%. This compound registered a parasite growth remaining, % of DMSO control (lower = more inhibition) in assay [2] of 11%. In addition, the growth, % of control in assay [4] was found to be 11.2%. In assay [7], the viability (% of control) is 13.9%. The Potency result in [5] and in [6] was “inactive” throughout.

In the case of `C=CC(=O)Nc1cccc(Oc2nc(Nc3ccc(N4CCN(C)CC4)cc3OC)ncc2Cl)c1`, the Potency in assay [11] is 14.8 µM (active). In assay [8], the remaining parasite growth % (stronger effect = lower value) is 5.98%. In [10], the remaining proliferation (% of control), lower = more inhibition is 6.16%. The compound further had a parasite growth, % of DMSO control in assay [1] of 10.5%. Further, in [2], the parasite growth remaining, % of DMSO control (lower = more inhibition) was determined as 15.1%. Also, the parasite growth, % of control (lower = inhibition) in [3] was found to be 26.7%. Further, in assay [7], the viability (% of control) amounted to 16.3%. The Potency result in assay [5] and in [6] was “inactive” each time.
